# From PubChem BioAssay (NCATS)
# Records with an inconclusive call do not appear. Where a call stands in place of a potency, no number is given. Calls of active or inactive are those of the source. Calls come from the whole dose curve; as a rule, active = well fitted inhibition curve with a large enough effect; inconclusive = small, poorly fitted or top-dose-only effect; inactive = flat fitted curve, though single readings scatter.
# System: astro (control astrocytes)
# Assay: Drug repurposing screens with cells derived from glioblastoma tumor samples (AID 1345199); note: nearly all actives have a fitted effect of over 40% in size
# Settings: viability, ATP luminescence, 48 h; series mostly up to 45.9 µM
# Description: CD133+ cells were isolated from GBM patient biopsies and cultured as neurospheres. Neurospheres from four patients were used to screen the NCATS pharmaceutical collection (NPC) library of approved drugs and bioactive compounds. […] The neurospheres were incubated with drugs for 48 hours in 1536-well format, then assayed with an ATP content cell viability assay. […] These hits were cherry picked to confirm activity in the four original GBM lines screened plus three other slower growing GMB lines (unable to yield enough cells for a full primary screen). Variable activities of the confirmed primary hits in the different GBM patient lines were observed. The patient line 206 responded to the greatest number of compounds and line 923 responded to the least amount of active compounds.
# Potency is the fitted concentration of half-maximal effect.
row,Compound,Potency
1,NCCS(=O)(=O)O,inactive
2,CC[N+](CC)(CC)CCOc1cccc(OCC[N+](CC)(CC)CC)c1OCC[N+](CC)(CC)CC,inactive
3,O=C1c2c(O)ccc(O)c2C(=O)c2c(NCCNCCO)ccc(NCCNCCO)c21,5.01 µM (active)
4,CC1(C)O[C@H]2CC(=O)OC[C@]23[C@H]2CC[C@@]4(C)[C@H](c5ccoc5)OC(=O)[C@H]5O[C@]54[C@]2(C)C(=O)C[C@@H]13,inactive
5,COc1ccc2[nH]cc(CCNC(C)=O)c2c1,inactive
6,COc1ccccc1OCCNCC(O)COc1cccc2[nH]c3ccccc3c12 (stereo not given),inactive
7,CCCNCC(O)COc1ccccc1C(=O)CCc1ccccc1 (stereo not given),inactive
8,CC(C)NCC(O)c1ccc(O)c(O)c1 (stereo not given),inactive
9,CCOC(=O)C(C)(C)Oc1ccc(Cl)cc1,inactive
10,CN(C)c1nc(N(C)C)nc(N(C)C)n1,inactive
11,NC(=O)OCC(COC(N)=O)c1ccccc1,inactive
12,OCCN(CCO)c1nc(N2CCCCC2)c2nc(N(CCO)CCO)nc(N3CCCCC3)c2n1,inactive
13,NC12CC3CC(CC(C3)C1)C2,inactive
14,N[C@@H](Cc1c[nH]c2ccc(O)cc12)C(=O)O,inactive
15,CN(C)CCC=C1c2ccccc2C=Cc2ccccc21,inactive
16,CN1CCN2c3ccccc3Cc3ccccc3C2C1 (stereo not given),20 µM (active)
17,CCOC(=O)Nc1ccc(NCc2ccc(F)cc2)nc1N,inactive
18,CC(C)(Oc1ccc(C2CC2(Cl)Cl)cc1)C(=O)O (stereo not given),inactive
19,CCOC(=O)c1ncn2c1CN(C)C(=O)c1cc(F)ccc1-2,inactive
20,CN(Cc1cnc2nc(N)nc(N)c2n1)c1ccc(C(=O)N[C@@H](CCC(=O)O)C(=O)O)cc1,inactive

row,Compound,Potency
1,COc1ccccc1N1CCN(CC(O)COc2cccc3ccccc23)CC1 (stereo not given),inactive
2,CN1CCC(=C2c3ccccc3C=Cc3ccccc32)CC1,17.8 µM (active)
3,COc1cc2nc(N3CCN(C(=O)C4COc5ccccc5O4)CC3)nc(N)c2cc1OC (stereo not given),inactive
4,Cc1ccccc1N1C(=O)c2cc(S(N)(=O)=O)c(Cl)cc2NC1C (stereo not given),inactive
5,CC(COc1ccccc1)N(CCCl)Cc1ccccc1 (stereo not given),inactive
6,CC(C)Cc1ccc(C(C)C(=O)O)cc1 (stereo not given),inactive
7,Fc1ccc([C@@H]2CCNC[C@H]2COc2ccc3c(c2)OCO3)cc1,22.4 µM (active)
8,Cc1cnc(C(=O)NCCc2ccc(S(=O)(=O)NC(=O)NC3CCCCC3)cc2)cn1,inactive
9,Nc1nc2c(ncn2COC(CO)CO)c(=O)[nH]1,inactive
10,CC12CC3CC(C)(C1)CC(N)(C3)C2,inactive
11,Cc1cc(C(C)(C)C)c(O)c(C)c1CC1=NCCN1,inactive
12,Nc1ccn([C@H]2CC[C@@H](CO)O2)c(=O)n1,inactive
13,CC(=O)OCC(CCn1cnc2cnc(N)nc21)COC(C)=O,inactive
14,COc1ccc2c(c1)c(CC(=O)O)c(C)n2C(=O)c1ccc(Cl)cc1,inactive
15,NCCCCCC(=O)O,inactive
16,C[C@H]1c2cccc(O)c2C(O)=C2C(=O)[C@]3(O)C(O)=C(C(N)=O)C(=O)[C@@H](N(C)C)[C@@H]3[C@@H](O)[C@@H]21,inactive
17,Cc1cn([C@H]2C[C@H](N=[N+]=[N-])[C@@H](CO)O2)c(=O)[nH]c1=O,inactive
18,CCN1CCCC1CNC(=O)c1cc(S(=O)(=O)CC)c(N)cc1OC (stereo not given),inactive
19,CS(=O)(=O)CCNCc1ccc(-c2ccc3ncnc(Nc4ccc(OCc5cccc(F)c5)c(Cl)c4)c3c2)o1,inactive
20,CN(C)C(=N)N=C(N)N,inactive
